Source: PubChem BioAssay (National Center for Advancing Translational Sciences (NCATS))
In the library only some 3.8% were active in any assay of this set; here they are far more common.
ELG1 repair inh – blocks ELG1-dependent DNA repair in HEK293T cells. Potency, µM (doses to about 46.1 µM), without a hit: at the highest dose activity change, negative = inhibition, usual class: inhibitors. 330,000 tested, 2.3% active. HEK293T ELG1-luciferase reporter, luminescence, 16 h; DNA damage induced by 5-fluorouridine; note: % is set by controls: 0 for no effect and ±100 for the full control effect; nearly all actives have a fitted effect of over 55% in size
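Reporter activity after DNA damage by 5-fluorouridine is monitored. Compound-treated cells incubate 16 hr at 37 °C, then ONE-Glo is added for 30 min before luminescence reading.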
A549 viability – kills or reduces viability of A549 cells in Nrf2 counter-screen; A549 ARE-Fluc cells, CellTiter-Fluor viability, 18-24 h; Potency, µM (doses to about 46 µM), inactives show top-dose activity change, negative = cytotoxicity, most hits filed as inhibitors; 390,000 tested, 0.16% active; note: % is set by controls: 0 for no effect and ±100 for the full control effect
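Cytotoxicity counterscreen: CellTiter-Fluor fluorescence was measured in A549 ARE_Fluc cells after 18-24 h of compound exposure in a concentration series. The subsequent BugLite luminescent read reports ARE-luciferase activity.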
Nrf2 inh – inhibitors of Nrf2 signaling | 360,000 tested, 2.1% active | A549 ARE-Fluc reporter, luciferase luminescence, 18-24 h | AID 504444 | Potency, µM (highest dose often 46 µM), for the others: top-dose activity change, negative = inhibition, most hits filed as inhibitors; note: % is set by controls: 0 for no effect and ±100 for the full control effect; nearly all actives have a fitted effect of over 60% in size
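Quantitative HTS in A549 cells stably bearing an antioxidant response element-firefly luciferase construct. Inhibition of Nrf2-driven transcription was scored by luminescence after 18-24 h of compound exposure at 37 °C.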
mIDH1 inhibitor – human IDH1 R132H inhibition | O75874 | IDH1-R132H enzyme, NADPH consumption, diaphorase/resazurin fluorescence | Potency, µM (titrated, usually from 76.6 µM), for the others: top-dose activity change, negative = inhibition, actives largely listed as inhibitors | 390,000 tested, 0.093% active | AID 602179; note: % is set by controls: 0 for no effect and ±100 for the full control effect; nearly all actives have a fitted effect of over 65% in size
Target sequence (O75874 whole entry R132H, stated change not applied): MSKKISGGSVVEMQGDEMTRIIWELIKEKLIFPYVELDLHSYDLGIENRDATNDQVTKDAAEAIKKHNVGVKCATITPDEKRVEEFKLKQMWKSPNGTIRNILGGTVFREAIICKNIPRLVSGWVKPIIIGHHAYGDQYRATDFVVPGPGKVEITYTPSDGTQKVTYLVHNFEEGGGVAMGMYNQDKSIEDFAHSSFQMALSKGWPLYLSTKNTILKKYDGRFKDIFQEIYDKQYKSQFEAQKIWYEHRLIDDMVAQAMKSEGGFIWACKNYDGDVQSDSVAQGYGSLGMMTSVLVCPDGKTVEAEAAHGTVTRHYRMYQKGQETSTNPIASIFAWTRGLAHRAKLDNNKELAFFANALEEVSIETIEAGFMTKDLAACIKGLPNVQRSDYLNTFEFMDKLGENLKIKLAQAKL
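IDH1-R132H (0.5 ug/mL dispensed) in pH 7.5 Tris buffer was preincubated 30 min with compound, then given a substrate mix of 0.016 mM NADPH and 2 mM alpha-KG for 80 min at room temperature; remaining NADPH was read by diaphorase/resazurin fluorescence.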
Nrf2 ARE act – activates Nrf2 signaling; AREc32 ARE-luciferase reporter (MCF7-derived line), luminescence, 24 h; AID 624171; 410,000 tested, 0.31% active; Potency, µM (titrated, usually from 46.1 µM), without a hit: top-dose activation, hits mostly activators; note: % of control where 0% means no effect; nearly all actives have a fitted effect of over 65% in size
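Luciferase luminescence (Steady-Glo, 30 min at room temperature) served as the read-out of ARE activation in AREc32 cells treated with compounds for 24 hr at 37 deg C.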
Active calls of the source: *; ? = inconclusive; nt = not tested or not shown. Calls come from the whole dose curve; as a rule, active = well fitted curve in the direction sought with a large enough effect; inconclusive = small, poorly fitted or top-dose-only effect, or another doubt; inactive = no such curve, though single readings can be large; an effect the other way counts as inactive or inconclusive. Potency is the fitted concentration of half-maximal effect.

SMILES	ELG1 repair inh	A549 viability	Nrf2 inh	mIDH1 inhibitor	Nrf2 ARE act
Cc1[nH]n(-c2ccccc2)c(=O)c1/C=N/NC(=O)c1cccc(F)c1	?	-27%	7.3µM*	6%	0%
Cc1ccccc1/C=C1\CCCc2ccccc2C1=O	?	-6%	?	7%	?
CC(=O)CSc1nnc(-c2ccc3c(c2)OCO3)o1	?	-2%	-20%	0%	-1%
COc1cccc(Nc2nc(-c3sc(NC(=O)c4ccccc4)nc3C)cs2)c1	?	-11%	-13%	-28%	7%
COc1cccc(C(O)c2nc(-c3ccc4ccccc4c3)cs2)c1 (stereo not drawn)	nt	nt	nt	nt	4%
CC(=O)c1ccc(N2CCN(C(=O)c3nn(Cc4ccccc4)c(=O)c4ccccc34)CC2)cc1	9.2µM*	-13%	?	8%	6%
CCOc1ccccc1CNC(=O)c1ccc(Cn2c(SCc3ccccc3)nc3cccnc32)cc1	nt	-16%	21µM*	-18%	6%
Cc1c(Cl)cccc1NC(=O)CN1C(=O)CCn2nc(-c3cccn3C)cc21	nt	-7%	nt	9%	7%
Cn1c(C(=O)N2CCC(C(=O)NCCc3ccc(S(N)(=O)=O)cc3)CC2)cc2sccc21	nt	-11%	12%	0%	0%
COC(=O)c1ccc(C(=O)NC(=S)Nc2nc3c(s2)CCCC3)cc1	?	14%	22%	2%	9%
Cc1ccc(/C=C/c2onc(C)c2S(=O)(=O)N2CCC(C(=O)N3CCCCC3)CC2)cc1	?	-5%	-30%	3%	0%
O=C(c1ccc(COc2ccc(Cl)cc2)o1)N1CCN(Cc2ccc3c(c2)OCO3)CC1	-29%	-20%	23µM*	4%	3%
O=C(C1=C[C@@H](c2ccccc2)C[C@@H](OCCCCO)O1)N1CCN(Cc2ccc3c(c2)OCO3)CC1	-28%	-1%	3%	13%	1%
CCOC(=O)c1csc(-c2sccc2Br)n1	?	-3%	?	14%	14µM*
COCCN(C(=O)COC(=O)/C=C/c1ccc2ccccc2n1)c1c(N)n(Cc2ccccc2)c(=O)[nH]c1=O	12µM*	4%	-29%	4%	?
Cc1cc(C)c(NC(=O)CN(C)C(C)C(=O)N2CCc3ccccc32)c(C)c1 (stereo not drawn)	-28%	2%	9%	-4%	2%
O=C(Nc1ccc(S(=O)(=O)N2CCCCC2c2cccnc2)cc1)c1ccccc1F (stereo not drawn)	?	3%	0%	9%	0%
CN(C)CC#Cc1cccc(-c2nc(C(=O)O)cc3c2[C@@H](CCO)N(S(=O)C(C)(C)C)C3)c1 (stereo partly drawn)	nt	nt	nt	nt	1%
Nc1nc(SCc2ccccc2Cl)nc2nc3c(cc12)CCCC3	-3%	3%	-20%	-3%	-1%
Cc1nnc(N/N=C/c2cc([N+](=O)[O-])c(N3CCC(C)CC3)cc2N2CCC(C)CC2)n1N	?	?	18µM*	14%	-3%
CCn1c(SCC(=O)N2CCOCC2)nc2sc3c(c2c1=O)CCCC3	5%	2%	nt	8%	3%
COc1cccc(N2C(=O)CSC23C(=O)N(Cc2ccccc2)c2ccccc23)c1 (stereo not drawn)	nt	-4%	-3%	-12%	0%
Cc1sc2ncnc(Sc3nnnn3-c3ccccc3)c2c1C	?	2%	?	7%	8.9µM*
O=C(Nc1nc(-c2cccs2)cs1)c1ccc(S(=O)(=O)N2CCCCC2)cc1	?	-5%	21µM*	-8%	12%
c1ccc2sc(Sc3ncnc4sccc34)nc2c1	-3%	0%	?	6%	8.9µM*
C=C(C)Cn1c(=O)c2c(nc3n2CCCN3CCc2ccccc2)n(C)c1=O	16µM*	2%	?	13%	0%
N#CC1=C(N)C(C#N)(C#N)C(c2cccnc2)C2CCCC=C12 (stereo not drawn)	7.3µM*	nt	nt	nt	nt
O=C(Nc1cccc2ccccc12)c1ccc([N+](=O)[O-])o1	?	-25%	-4%	1%	?
O=C(CCSc1ccc(F)cc1)Nc1ccc(-n2cnnn2)cc1	18µM*	-5%	-14%	12%	1%
